From PubChem BioAssay AID1159580 (chemical genetic matrix, 2015)
Values joined by “and” are separate entries in the source; they are usually repeats but may differ in a detail not shown here. Equal values may be shown once. About 2,000 (36%) of roughly 5,500 compounds were called active. Not shown: some 18% with an inconclusive outcome. Cut-off read from the data, not from the text of the source: active = normalized growth mostly below about 0.91 (no sharp cut-off); inconclusive = no clear call, values can overlap the other calls; inactive = mostly above about 0.92. The list shows a part of the results.

Experiment: chemical genetic growth profiling, strain panel (AID 1159580);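 note: tested at 20 µM; growth read once vehicle control cultures reached saturation at 30 °C; 1 = growth at the plate median or of vehicle wells; lower values mean less growth of the strain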
Conditions: S. cerevisiae deletion strains, growth OD

Measured: normalized growth

Cc1ccc(S(=O)(=O)NC(=O)NN2CCCCCC2)cc1
inactive: locus YAL013W, strain DEP1, hits give low values 0.996 | locus YAL021C, strain ccr4, hits give low values 0.999 | locus YAL026C, strain drs2, hits give low values 0.974 | locus YAL030W, strain snc1, hits give low values 0.991 | locus YAL040C, strain CLN3, hits give low values 1.05 | locus YBL061C, strain skt5, hits give low values 0.986 | locus YBR009C, strain hhf1, hits give low values 0.994 | locus YBR021W, strain FUR4, hits give low values 0.986 | locus YBR023C, strain chs3, hits give low values 0.981 | locus YBR171W, strain sec66, hits give low values 0.99 | locus YBR229C, strain ROT2, hits give low values 0.995 | locus YBR231C, strain swc5, hits give low values 0.999 | locus YBR279W, strain paf1, hits give low values 0.994 | locus YCL011C, strain gbp2, hits give low values 0.987 | locus YCL016C, strain dcc1, hits give low values 0.953 | locus YCL029C, strain bik1, hits give low values 0.99 | locus YCL061C, strain MRC1 (second series), hits give low values 0.998 | locus YCL069W, strain vba3, hits give low values 0.986 | locus YCR088W, strain abp1, hits give low values 0.984 | locus YDL005C, strain med2, hits give low values 0.989 | locus YDL035C, strain GPR1, hits give low values 0.997 | locus YDL040C, strain nat1, hits give low values 0.991 | locus YDL074C, strain BRE1, hits give low values 1.06 | locus YDL101C, strain DUN1, hits give low values 0.997 | locus YDL134C, strain PPH21, hits give low values 0.987 | locus YDL185W, strain tfp1, hits give low values 0.983 | locus YDL192W, strain arf1, hits give low values 0.988 | locus YDR001C, strain nth1, hits give low values 0.986 | locus YDR069C, strain doa4, hits give low values 1 | locus YDR101C, strain arx1, hits give low values 0.989 | locus YDR137W, strain rgp1, hits give low values 0.932 | locus YDR150W, strain NUM1, hits give low values 1 | locus YDR159W, strain sac3, hits give low values 0.969 | locus YDR162C, strain NBP2, hits give low values 0.999 | locus YDR195W, strain ref2 0.996 | locus YDR297W, strain sur2, hits give low values 1 | locus YDR318W, strain mcm21, hits give low values 0.977 | locus YDR334W, strain swr1, hits give low values 0.978 | locus YDR335W, strain msn5, hits give low values 0.973 | locus YDR363W, strain ESC2, hits give low values 1.01 | locus YDR388W, hits give low values 0.985 | locus YDR392W, strain spt3, hits give low values 0.861 | locus YDR502C, strain sam2, hits give low values 0.991 | locus YEL003W, strain gim4, hits give low values 1.01 | locus YEL037C, strain rad23, hits give low values 0.975 | locus YEL061C, strain CIN8 (second series), hits give low values 1 | locus YEL061C, strain CIN8, hits give low values 1 | locus YER002W, strain NOP16, hits give low values 1 | locus YER015W, strain faa2, hits give low values 1 | locus YER016W, strain bim1, hits give low values 0.976 | locus YER110C, hits give low values 0.988 | locus YER111C, strain swi4, hits give low values 0.987 | locus YER155C, strain BEM2 (second series), hits give low values 0.972 | locus YER155C, strain BEM2, hits give low values 0.988 | locus YER167W, strain BCK2, hits give low values 0.984 | locus YFR010W, strain ubp6, hits give low values 1.02 | locus YGL078C, strain dbp3, hits give low values 0.987 | locus YGL086W, strain mad1, hits give low values 0.999 | locus YGL167C, strain pmr1, hits give low values 0.992 | locus YGL173C, strain kem1, hits give low values 0.998 | locus YGL227W, strain vid30, hits give low values 1.01 | locus YGL240W, strain doc1, hits give low values 1 | locus YGL248W, strain PDE1, hits give low values 1 | locus YGL253W, strain hxk2, hits give low values 1.02 | locus YGR078C, strain PAC10, hits give low values 1.04 and 0.986 | locus YGR135W, strain pre9, hits give low values 0.965 | locus YGR229C, strain SMI1, hits give low values 1.01 and 1.05 | locus YGR252W, strain gcn5, hits give low values 0.96 | locus YHR013C, strain ard1, hits give low values 0.966 | locus YHR027C, strain rpn1, hits give low values 1 | locus YHR030C, strain SLT2, hits give low values 0.992 and 1.02 | locus YHR079C, strain IRE1 (second series), hits give low values 0.988 | locus YHR079C, strain IRE1, hits give low values 1.02 | locus YHR094C, strain hxt1, hits give low values 0.98 | locus YHR129C, strain ARP1, hits give low values 0.993 | locus YHR142W, strain chs7, hits give low values 0.986 | locus YHR200W, strain rpn10, hits give low values 0.984 | locus YIL066C, strain RNR3, hits give low values 1 | locus YIL073C, strain SPO22, hits give low values 0.925 | locus YIL125W, strain kgd1, hits give low values 0.982 | locus YIR030C, strain dcg1, hits give low values 0.978 | locus YJL092W, strain hpr5, hits give low values 0.991 | locus YJL095W, strain BCK1 (second series), hits give low values 0.982 | locus YJL095W, strain BCK1, hits give low values 1.03 and 1.02 | locus YJL115W, strain asf1, hits give low values 0.979 | locus YJL129C, strain trk1, hits give low values 0.952 | locus YJL134W, strain LCB3, hits give low values 0.995 | locus YJL154C, strain vps35, hits give low values 0.989 | locus YJL164C, strain tpk1, hits give low values 0.991 | locus YJL166W, strain qcr8, hits give low values 0.997 | locus YJL168C, strain set2, hits give low values 0.987 | locus YJL187C, strain SWE1 (second series), hits give low values 1.02 | locus YJL187C, strain SWE1, hits give low values 0.992 | locus YJR043C, strain POL32, hits give low values 1.02 | locus YJR066W, strain TOR1, hits give low values 0.948
